{"source": "the supplement of paper PMC12632987", "binders": {"B1": {"name": "GBRAP_96_7095 (protein)", "chain": "MLEEAKKLVKELIKALDTDPEKAEELAKKLLEFPVEVVTEALVEVVKKPEDAAKIAKLLLKLGDEKAEEVLLEAAEKAPGDISKAIIDAMEAYEKEQEAA"}, "B2": {"name": "GBRAP_128_3565 (protein)", "chain": "STAELVAEARALLAAIKAADAEEARALAERLADLIAAASPEARAAIVETILARLPELTAEQLDILADVFAARRATADPAVAEALAEIQVEALNVREEKEE"}, "B3": {"name": "GBRAP_14_3799 (protein)", "chain": "MEEREKAIEEITEETLEILEEILADAPEEVRERVLELVEEARERIIKEKLSPDEIAELEDELLEEVAKILADAPPEVRAQVLAAISVGMGEIILEVEELE"}, "B4": {"name": "GBRAP_160_4163 (protein)", "chain": "MEEAEELIKEVEEETKEAIELIEGESIEQRKVIIAGHFGVIIMTLFESDVVSDEVVDFAVELRDELVKWIDENPDASLEEIKKKIKEAEKKIKEKIKKDA"}, "B5": {"name": "GBRAP_35_5613 (protein)", "chain": "EDVQLAVDSFVDMAEAIIELIPEIDDETLAALAQSLIKFAKSLLKEEKNNKEALEKIKEAMEKLLEALKKYRSDNPLIQKVAKEVQEVIKEAEKAIKEVK"}, "B6": {"name": "GBRAP_52_5915 (protein)", "chain": "MSAELEAKLDEMLAAVKAGKLEEARAIAREIVESLDDEELRELVELFAERVRAAPLEDLPAWWRLAEILAEELEEAGKDEVLADDLLNRTAAAIYEKLQA"}, "B7": {"name": "GBRAP_160_4375 (protein)", "chain": "SEELKELIKEIEELKKEFEELAKDLSPEEVKILAKGVLSEIAALVFENEAVSEETKDKIMEIIDKALEELDKLKDASPEEIVAVTTEAVNEIIELIKKEI"}, "B8": {"name": "GBRAP_14_3854 (protein)", "chain": "MEKLIAAVKKTAEAAIEFAKELLPEHAEEVGKKIKELAEKIIEKIKKENLNKEEVAELIRKMAEELGKFIKEKGYASDEEIAAFKAFIENEALLELEKVE"}, "B9": {"name": "GBRAP_52_5907 (protein)", "chain": "MKEELEKILNEIIEAVKAGKLEEARKIARELAEKYDDETLEEFIELFAEMVLEAPEEDLPYYWKAAEILAEEFEREGKDEVLADLLLSRTAAAIYEKLQR"}, "B10": {"name": "GBRAP_26_5463 (protein)", "chain": "MDEAFRAALDAVDAAAATLPNPNAAAAVTAEAATVLEELEEAIEAGEDIAAAVAAARDELLAAARAIGEEEGLPAATIAAMEATLTAIFDALEAALKAAA"}, "B11": {"name": "GBRAP_26_5467 (protein)", "chain": "MDAAFAAARDRIDAIAAKLPDPRAAAALRALADTELLELEERIEAGEDIDAAVDAARDAFLAEAREILEDAGLPEELIAKTLAEFEAVFDDLRAALKAAQ"}, "B12": {"name": "GBRAP_52_6357 (protein)", "chain": "KLEEALALLERALEAMLAGREDEARAILREIVETYDDETILAAFERLAEKILGKSVEEAEAFLDLALLLADVMDELGRDEAVGDEIEAIAAKAYMTVLEK"}, "B13": {"name": "GBRAP_160_3973 (protein)", "chain": "SEEVEELKKEIKELFDEAKKLIEGESYEERLTIIKVMVGDILLLADENPLISDEVEDKIDEIGDELIETIEKNPDLTDEEIKKLIDEAEEKILKTIDEAF"}, "B14": {"name": "GBRAP_43_5767 (protein)", "chain": "SKELVEGAFETAILLLEDPSISEETKVKAIIAAMELAADEGYVDKELLEKVVELAGKTLSKESLEKILKAAKKLAKEYPESKEAFEEAAKKLEEAIAKKE"}, "B15": {"name": "GBRAP_64_6486 (protein)", "chain": "EEEIKKLHEETLKQAKKLVELLKDSSEELQKQAKEVLELIEKSKEASLEEAAKLLAEAAKLLNELLKSPELTEEQKDQVAETLDLVSELLWLVVEKELEK"}, "B16": {"name": "GBRAP_52_5904 (protein)", "chain": "MREELRAQVEEMLALVRAGDLEGARALAREIAETLNDEELRLLIEEVAALVREAPLEELPAWWRLAEIMAEAFEEAGKDEVLADDLLAATAAAIHERLQR"}, "B17": {"name": "GBRAP_184_5166 (protein)", "chain": "MIKEFEIKIENVEEAKEKIEEIKKEVEGLKAELYVIVETKELTVEIAKAILEGLKEMKEKGYVTSITVEFTGKIDEETLDVAVKLADEAGVKLVIAIDEE"}, "B18": {"name": "GBRAP_139_3707 (protein)", "chain": "SALEELIAEARRLTREMREDPEAALEALVELLLSVSEEELEVLVEAIAEELSRLPLDEAEELADRLLELVEERFKDEDKIDIVEAVLNGALARKAAEEEA"}, "B19": {"name": "GBRAP_128_3416 (protein)", "chain": "ADAALVAKAKELLEKMKTADAATAAALADEIAALIAAADLETAEAIAEVIEEELPKLTAEQLDILADALRAALPAASPEKAEILAGVLVDALNEAEEKEE"}}, "note": "The full ranking holds about 4,500 sequences; the median of “median log2 fold change of GCK-ALFA target abundance (FLAG IP / Myc IP barcode read proportion)” is about 0.078, and the lowest 2% start at about -0.6. This is one part of a sample in which the lowest values are shown more often than they occur."}
{"biological_target": "GABARAP, O95166", "sequence (O95166 whole entry, the tested form may be a part)": "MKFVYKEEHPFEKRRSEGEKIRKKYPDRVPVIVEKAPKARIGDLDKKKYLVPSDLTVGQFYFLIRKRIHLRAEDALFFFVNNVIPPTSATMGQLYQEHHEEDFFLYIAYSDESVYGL", "assay": "median log2 fold change of GCK-ALFA target abundance (FLAG IP / Myc IP barcode read proportion) (log2 ratio); each designed protein is fused to an ALFA-tag nanobody in HEK293 cells to bring the named protein to FLAG-tagged glucokinase (GCK); Myc marks an untargeted standard; higher = target protein stabilised (more abundant)", "settings": "target protein: 3xFLAG-MCP-GCK-ALFA reporter; HEK293 landing pad (RPLP)", "how_it_was_run": "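An ALFA-nanobody-fused binder library was recombined into HEK293 landing-pad cells and induced with 2 μg mL^−1 doxycycline. Cells were transfected with a plasmid expressing a FLAG-tagged target and a Myc-tagged standard. After 48 h, lysates underwent anti-FLAG and anti-Myc immunoprecipitation, and circular RNA barcodes were reverse transcribed, amplified and sequenced. Target abundance is the per-binder median log2 ratio of FLAG to Myc barcode read proportions. Barcodes needed ≥10^−7 proportion in both replicates, binders ≥3 barcodes per replicate, and a 10^−6 pseudocount was added; the two replicates were pooled.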"}
{"binder": "B1", "median log2 fold change": 0.344}
{"binder": "B2", "median log2 fold change": 0.318}
{"binder": "B3", "median log2 fold change": -0.611}
{"binder": "B4", "median log2 fold change": 0.215}
{"binder": "B5", "median log2 fold change": -0.07}
{"binder": "B6", "median log2 fold change": -0.669}
{"binder": "B7", "median log2 fold change": 0.194}
{"binder": "B8", "median log2 fold change": 0.381}
{"binder": "B9", "median log2 fold change": -0.881}
{"binder": "B10", "median log2 fold change": 0.261}
{"binder": "B11", "median log2 fold change": 0.199}
{"binder": "B12", "median log2 fold change": -0.492}
{"binder": "B13", "median log2 fold change": -0.605}
{"binder": "B14", "median log2 fold change": 0.243}
{"binder": "B15", "median log2 fold change": 0.19}
{"binder": "B16", "median log2 fold change": -0.644}
{"binder": "B17", "median log2 fold change": 0.0333}
{"binder": "B18", "median log2 fold change": -0.0884}
{"binder": "B19", "median log2 fold change": 0.247}
